# Rv3671c protease: inhibits the M. tuberculosis serine protease Rv3671c. P9WHR9. inhibition, % at 5.96 µM. hit rate 0.048% among 320,000. AID 2606; in the data active = inhibition above about 38%;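 also: extracellular domain of Rv3671c used as enzyme; 0% = enzyme with DMSO and 100% = no enzyme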
# GDH-TPI inh: inhibits GDH-TPI coupling enzymes, artifact for Mtb FBA screen. GDH-TPI coupled enzyme counterscreen, NADH absorbance. hit rate 1.2% among 360,000. inhibition, % at 4.8 µM; in the data active = inhibition above about 30%;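 also: 0% = DMSO wells and 100% = wells lacking the enzyme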
# RecA splice inh: blocks M. tuberculosis RecA intein splicing. P9WHJ3. cell-free RecA intein splicing, fluorescence. inhibition, % (concentration not given with the values). hit rate 0.75% among 290,000. AID 2221; in the data active = inhibition above about 30%; inconclusive = no clear call, values can overlap the other calls;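 also: 0% = vehicle wells and 100% = reference inhibitor control wells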
# UGM FP inh: blocks M. tuberculosis UGM enzyme; P9WIQ1; purified UGM, fluorescence polarization probe displacement; inhibition, % at 10 µM; hit rate 0.06% among 320,000; AID 504406; in the data active = inhibition above about 10%, passing the limit was not always enough; inconclusive = no clear call, values can overlap the other calls
# Target sequence (P9WIQ1 whole entry, looked up): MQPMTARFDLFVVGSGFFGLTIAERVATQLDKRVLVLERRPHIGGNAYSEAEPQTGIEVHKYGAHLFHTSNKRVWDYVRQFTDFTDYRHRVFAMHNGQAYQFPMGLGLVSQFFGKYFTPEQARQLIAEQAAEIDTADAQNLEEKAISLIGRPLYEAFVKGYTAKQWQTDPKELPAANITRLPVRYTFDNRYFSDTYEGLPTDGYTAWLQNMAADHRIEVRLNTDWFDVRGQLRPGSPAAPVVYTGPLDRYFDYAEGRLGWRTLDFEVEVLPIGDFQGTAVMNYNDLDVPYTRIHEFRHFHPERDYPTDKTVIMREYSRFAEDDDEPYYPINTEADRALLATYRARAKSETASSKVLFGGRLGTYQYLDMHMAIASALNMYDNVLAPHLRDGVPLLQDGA
# FBA Mtb inh: inhibitors of M. tuberculosis fructose-bisphosphate aldolase | purified M. tuberculosis FBA, fluorescence read-out | inhibition, % at 1 µM | hit rate 2.3% among 360,000; in the data active = inhibition above about 27%;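 also: 0% = vehicle and 100% = reference inhibitor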
# Mtb bLac sens: beta-lactam sensitization of Mtb H37Rv | inhibition, % at 25 µM | AID 434955 | M. tuberculosis H37Rv growth with meropenem, percent inhibition | hit rate 0.27% among 330,000; call rule not given here;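 also: growth measured after seven days incubation then overnight dye step; 0% = bacteria only wells and 100% = bacteria with antibiotic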
# * hit, by the source's call; i = inactive; ? = inconclusive; / = no result shown; + = active, no number. Rows were chosen to be rich in hits. Some 4% of all compounds tested hit in one or more screens of this group.
SMILES,Rv3671c protease,GDH-TPI inh,RecA splice inh,UGM FP inh,FBA Mtb inh,Mtb bLac sens
CC(C(=O)Nc1ccc(Cl)cc1)N(C)Cc1cccs1 (stereo not drawn),-2,-1,3,-1,2,6
COc1cc(NC(=O)c2cccs2)ccc1NC(=O)c1ccco1,-10,35*,-2,5,2,17
CCC(=O)Nc1nnc(/C=C/c2ccc(OC)cc2)s1,8,43*,-2,0,-12,1
COc1ccc(C(=O)N/C(=C\c2ccc(-c3cccc([N+](=O)[O-])c3)o2)C(=O)NCCCN2CCOCC2)cc1,/,47*,/,/,-3,/
Cc1ccc(F)c(S(=O)(=O)NC(=O)C2(C)CCN2C(=O)Cc2ccc(-c3ccccc3)cc2)c1 (stereo not drawn),/,1,/,/,0,/
O=C1c2ccccc2C2N1CCCN2C(=O)c1sc2ccccc2c1Cl (stereo not drawn),/,1,/,/,0,/
O=[N+]([O-])c1c(Nc2ccccc2O)cc(N2CCOCC2)c2nonc12,-4,32*,1,0,-15,-4
Clc1cccc(CNCCCSc2ncccn2)c1,0,14,-3,0,-1,-1
O=C(O)C1SCCN1S(=O)(=O)c1ccc(N=NN2CCOCC2)cc1 (stereo not drawn),2,18,0,-3,165*,3
Oc1ccc(Cl)cc1CNCc1cccc2ccccc12,7,0,/,1,0,25
O=C(c1cc2c(=O)n3ccccc3nc2s1)N1CCN(c2cccc(Cl)c2)CC1,-19,16,-3,0,13,7
Cc1cc(OC(=O)c2cc([N+](=O)[O-])ccc2Cl)c([N+](=O)[O-])c(=O)[nH]1,0,12,3,0,5,3
Cc1ccc(-c2nc3sc(C#N)c(N)n3c(=O)c2C#N)cc1,-13,-8,-6,13*,-1,1
CCN(C(=O)CN1C(=O)S/C(=C\c2cccc(Cl)c2)C1=O)C1CCS(=O)(=O)C1 (stereo not drawn),7,24,9,-3,-3,-1
COC(=O)c1sc(-c2ccc(Cl)cc2)cc1NC(=O)c1ccccc1C(=O)O,1,32*,4,1,2,-4
Oc1[nH]c2ccc(Br)cc2c1N=Nc1ccc(F)cc1,-1,7,-10,18*,-5,42
C[C@H](CO)N1C[C@H](C)[C@@H](CN(C)S(=O)(=O)c2cn(C)cn2)Oc2c(NC(=O)Nc3ccc4c(c3)OCO4)cccc2C1=O,2,-1,/,-1,0,8
Cc1ccc(Sc2cnn(-c3ccccc3)c(=O)c2Cl)cc1,2,15,1,-1,2,12
O=C(N/N=C\C=C\c1ccc2c(c1)OCO2)C1COc2cc3ccccc3cc2O1 (stereo not drawn),3,49*,-1,0,0,63
COc1nc(NCCc2ccc(OC)c(OC)c2)nc(OC)n1,-2,9,/,-1,0,-2
C/C(=N\Nc1ccc(Cl)c(C(=O)O)c1)c1ccccn1,1,37*,-3,1,1,2
CC(=O)Oc1ccccc1N(C(C)=O)S(=O)(=O)c1ccc2ccccc2c1,-2,8,3,-1,5,-7
COCCn1c(=N)c(C(=O)NCCc2ccccc2)cc2c(=O)n3cccc(C)c3nc21,6,-2,i,-1,117*,-4
CCOC(=O)c1cc2c(=O)n3ccccc3nc2n(Cc2ccco2)c1=NC(=O)c1cccc(OC)c1,1,39*,-18,1,139*,3
O=C(CSc1ccsc1[N+](=O)[O-])NCCc1ccccc1,-10,4,1,3,+,-6
SMILES,Rv3671c protease,GDH-TPI inh,RecA splice inh,UGM FP inh,FBA Mtb inh,Mtb bLac sens
CC(C)(C)C(=O)N1Cc2cc(-c3ccccc3)ccc2-n2nncc2C1,/,/,/,/,1,/
COc1ccc2c(CC(=O)NC(Cc3ccc(Cl)cc3)C(=O)O)cc(=O)oc2c1C (stereo not drawn),/,10,-3,3,121*,-4
CCOC(=O)CSc1nc(C)c2cc(C)c(C)cc2n1,20,4,-2,-1,-1,11
Cc1cc(C(=O)N/N=C/C=C/c2ccc3c(c2)OCO3)n[nH]1,2,50*,-1,-1,3,-4
O=C1OCCN1C(=O)[C@H]1[C@H](c2ccc(Cl)cc2)C(c2cccc(Cl)c2)=NN1c1ccccc1,-9,3,-102,2,48*,20
Oc1ccccc1C1=NN(c2ccccc2)C(c2ccc(F)cc2)C1 (stereo not drawn),/,1,-11,2,1,-4
COc1ccccc1N1C(=NC(=O)COc2ccccc2)SC2CS(=O)(=O)CC21 (stereo not drawn),4,-3,2,-4,1,3

# Screening results: PubChem BioAssay, several laboratories
